Test results as given in PMC7862700, “An all-to-all approach to the identification of sequence-specific readers for epigenetic DNA modifications on cytosine”.

Legend:
Experiment in all cases: DAPPL (digital affinity profiling via proximity ligation, sequencing); 10 mM Tris-HCl pH 7.5, 50 mM NaCl, 1 mM DTT, 4% glycerol, room temperature, 30 min; GST-TFs on glutathione beads, 16-mer random dsDNA library, 0.1% formaldehyde crosslink after washing; high values mean tight binding
FLI1 = target: T1, FLI1 (Homo sapiens, UniProt Q01543 1-452); conditions: protein: recombinant; tags: N-terminal GST; dsDNA, one strand shown
T1 sequence: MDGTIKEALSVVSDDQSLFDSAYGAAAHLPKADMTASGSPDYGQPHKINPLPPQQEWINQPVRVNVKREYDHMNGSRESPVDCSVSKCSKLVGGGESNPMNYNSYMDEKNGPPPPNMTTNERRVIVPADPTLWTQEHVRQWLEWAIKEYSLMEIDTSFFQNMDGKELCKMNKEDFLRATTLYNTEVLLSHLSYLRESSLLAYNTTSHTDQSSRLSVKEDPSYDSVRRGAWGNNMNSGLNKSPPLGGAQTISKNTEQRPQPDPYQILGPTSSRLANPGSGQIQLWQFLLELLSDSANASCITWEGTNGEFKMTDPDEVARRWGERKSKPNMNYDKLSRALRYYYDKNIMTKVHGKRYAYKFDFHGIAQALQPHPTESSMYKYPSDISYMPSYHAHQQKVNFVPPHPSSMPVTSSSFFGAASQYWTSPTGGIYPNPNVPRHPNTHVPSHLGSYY
Procedure, shortened: (§1)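 Human transcription factors carrying a GST fusion were produced in yeast, bound to glutathione beads, tagged with DNA barcodes and pooled together with a tag-only sample. Each pool was held with 200 nmole of a random double-stranded 16-mer DNA library in Tris/NaCl/DTT/glycerol buffer for 30 min at room temperature, then washed, crosslinked in 0.1% formaldehyde, proximity-ligated with BsaI/T4 ligase (1 h, 37 °C), PCR-amplified and sequenced on an Illumina NextSeq500. Binding signal is the read frequency of each hexamer for a given factor divided by its frequency in the tag-only sample.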

ELK1 = target: T2, ELK1 (Homo sapiens, UniProt P19419 1-428); conditions: protein: recombinant; tags: N-terminal GST; dsDNA, one strand shown
T2 sequence: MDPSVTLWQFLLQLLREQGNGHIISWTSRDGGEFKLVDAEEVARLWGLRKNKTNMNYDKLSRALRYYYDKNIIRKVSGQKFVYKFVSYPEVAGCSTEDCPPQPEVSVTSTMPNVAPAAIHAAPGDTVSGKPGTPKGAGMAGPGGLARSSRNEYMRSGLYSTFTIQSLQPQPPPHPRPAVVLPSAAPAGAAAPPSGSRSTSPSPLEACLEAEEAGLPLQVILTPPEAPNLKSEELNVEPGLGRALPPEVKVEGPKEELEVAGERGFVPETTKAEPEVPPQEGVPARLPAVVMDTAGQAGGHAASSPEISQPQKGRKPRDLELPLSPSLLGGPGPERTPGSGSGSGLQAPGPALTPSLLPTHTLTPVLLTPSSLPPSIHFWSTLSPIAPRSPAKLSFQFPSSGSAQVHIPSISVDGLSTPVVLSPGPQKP
Procedure, shortened: as §1

GABPA = target: T3, GABPA (Homo sapiens, UniProt Q06546 1-454); conditions: protein: recombinant; tags: N-terminal GST; dsDNA, one strand shown
T3 sequence: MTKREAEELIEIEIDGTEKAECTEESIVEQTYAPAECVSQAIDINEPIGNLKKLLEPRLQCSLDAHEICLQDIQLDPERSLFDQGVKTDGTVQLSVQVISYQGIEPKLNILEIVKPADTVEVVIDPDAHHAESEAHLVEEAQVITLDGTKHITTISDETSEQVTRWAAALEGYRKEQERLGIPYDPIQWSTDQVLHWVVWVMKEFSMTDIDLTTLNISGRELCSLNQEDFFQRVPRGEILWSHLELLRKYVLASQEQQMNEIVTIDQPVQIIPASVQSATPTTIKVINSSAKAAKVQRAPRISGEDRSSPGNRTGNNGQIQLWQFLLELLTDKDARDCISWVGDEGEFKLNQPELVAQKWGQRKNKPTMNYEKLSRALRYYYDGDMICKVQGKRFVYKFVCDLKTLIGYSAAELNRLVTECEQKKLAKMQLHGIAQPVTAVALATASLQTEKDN
Procedure, shortened: as §1

ERG = target: T4, ERG (Homo sapiens, UniProt P11308 1-479); conditions: protein: recombinant; tags: N-terminal GST; dsDNA, one strand shown
T4 sequence: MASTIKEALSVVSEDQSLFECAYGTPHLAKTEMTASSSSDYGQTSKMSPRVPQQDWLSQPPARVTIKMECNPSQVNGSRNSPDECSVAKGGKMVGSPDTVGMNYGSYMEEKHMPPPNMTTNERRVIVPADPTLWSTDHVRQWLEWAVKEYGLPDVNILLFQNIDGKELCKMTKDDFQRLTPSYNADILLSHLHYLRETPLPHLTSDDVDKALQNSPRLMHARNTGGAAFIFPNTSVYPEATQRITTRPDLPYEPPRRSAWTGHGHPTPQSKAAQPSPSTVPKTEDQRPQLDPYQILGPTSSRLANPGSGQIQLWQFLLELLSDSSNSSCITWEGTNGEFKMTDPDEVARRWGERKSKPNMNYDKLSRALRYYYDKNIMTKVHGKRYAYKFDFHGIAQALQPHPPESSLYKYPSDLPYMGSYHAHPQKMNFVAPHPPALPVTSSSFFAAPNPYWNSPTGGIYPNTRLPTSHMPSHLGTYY
Procedure, shortened: as §1

ELF1 = ELF1 (Homo sapiens, UniProt P32519 1-619); conditions: protein: recombinant; tags: N-terminal GST; dsDNA, one strand shown
ELF1, sequence (P32519 whole entry): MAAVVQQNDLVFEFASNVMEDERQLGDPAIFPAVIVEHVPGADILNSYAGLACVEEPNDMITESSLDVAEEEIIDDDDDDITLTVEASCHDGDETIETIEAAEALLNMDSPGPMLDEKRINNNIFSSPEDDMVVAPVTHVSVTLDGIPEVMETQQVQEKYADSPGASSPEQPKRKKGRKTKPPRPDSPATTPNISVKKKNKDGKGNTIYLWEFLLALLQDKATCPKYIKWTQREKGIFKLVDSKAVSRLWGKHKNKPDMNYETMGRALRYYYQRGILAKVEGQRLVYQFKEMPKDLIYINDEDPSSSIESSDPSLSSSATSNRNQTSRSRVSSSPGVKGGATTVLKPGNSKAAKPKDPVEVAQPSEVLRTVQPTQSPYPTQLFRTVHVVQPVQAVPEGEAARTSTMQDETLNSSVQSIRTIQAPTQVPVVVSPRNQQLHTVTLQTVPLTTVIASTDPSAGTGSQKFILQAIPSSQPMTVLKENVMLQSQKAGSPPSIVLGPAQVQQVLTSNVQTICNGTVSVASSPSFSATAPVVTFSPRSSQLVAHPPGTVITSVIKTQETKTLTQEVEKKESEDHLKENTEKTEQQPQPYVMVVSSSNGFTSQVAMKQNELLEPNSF
Procedure, shortened: as §1

EHF = target: T5, EHF (Homo sapiens, UniProt Q9NZC4 1-300); conditions: protein: recombinant; tags: N-terminal GST; dsDNA, one strand shown
T5 sequence: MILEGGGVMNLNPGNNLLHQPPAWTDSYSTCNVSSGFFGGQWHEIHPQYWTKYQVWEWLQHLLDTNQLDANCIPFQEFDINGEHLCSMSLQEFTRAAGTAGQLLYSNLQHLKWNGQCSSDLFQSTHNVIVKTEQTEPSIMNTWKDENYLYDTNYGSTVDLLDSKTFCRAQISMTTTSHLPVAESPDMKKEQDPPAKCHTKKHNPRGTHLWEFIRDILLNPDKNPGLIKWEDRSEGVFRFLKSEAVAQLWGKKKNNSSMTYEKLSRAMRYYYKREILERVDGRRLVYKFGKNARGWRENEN
Procedure, shortened: as §1

SPI1 = SPI1 (Homo sapiens, UniProt P17947 1-270); conditions: protein: recombinant; tags: N-terminal GST; dsDNA, one strand shown
Procedure, shortened: as §1

SPIB = SPIB (Homo sapiens, UniProt Q01892 1-262); conditions: protein: recombinant; tags: N-terminal GST; dsDNA, one strand shown
SPIB, sequence (Q01892 whole entry): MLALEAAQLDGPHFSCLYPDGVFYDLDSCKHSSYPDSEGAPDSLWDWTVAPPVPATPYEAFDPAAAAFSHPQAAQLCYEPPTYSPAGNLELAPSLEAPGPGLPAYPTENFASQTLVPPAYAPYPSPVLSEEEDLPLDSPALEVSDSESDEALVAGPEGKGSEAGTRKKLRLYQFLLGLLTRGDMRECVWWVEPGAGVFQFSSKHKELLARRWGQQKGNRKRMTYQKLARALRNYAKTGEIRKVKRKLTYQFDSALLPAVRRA
Procedure, shortened: as §1

ELK3 = target: T6, ELK3 (Homo sapiens, UniProt P41970 1-407); conditions: protein: recombinant; tags: N-terminal GST; dsDNA, one strand shown
T6 sequence: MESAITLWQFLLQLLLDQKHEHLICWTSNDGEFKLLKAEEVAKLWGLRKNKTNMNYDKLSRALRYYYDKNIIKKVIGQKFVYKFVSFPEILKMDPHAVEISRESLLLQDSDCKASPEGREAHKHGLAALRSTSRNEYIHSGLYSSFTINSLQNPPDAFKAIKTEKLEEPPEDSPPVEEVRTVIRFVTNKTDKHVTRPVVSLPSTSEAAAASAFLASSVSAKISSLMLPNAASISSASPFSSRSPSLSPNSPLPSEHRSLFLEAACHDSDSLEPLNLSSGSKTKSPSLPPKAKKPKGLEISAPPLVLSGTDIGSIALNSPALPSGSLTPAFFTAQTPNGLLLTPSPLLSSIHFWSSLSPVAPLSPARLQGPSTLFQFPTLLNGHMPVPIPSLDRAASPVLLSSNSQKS
Procedure, shortened: as §1

FEV = target: T7, FEV (Homo sapiens, UniProt Q99581 1-238); conditions: protein: recombinant; tags: N-terminal GST; dsDNA, one strand shown
T7 sequence: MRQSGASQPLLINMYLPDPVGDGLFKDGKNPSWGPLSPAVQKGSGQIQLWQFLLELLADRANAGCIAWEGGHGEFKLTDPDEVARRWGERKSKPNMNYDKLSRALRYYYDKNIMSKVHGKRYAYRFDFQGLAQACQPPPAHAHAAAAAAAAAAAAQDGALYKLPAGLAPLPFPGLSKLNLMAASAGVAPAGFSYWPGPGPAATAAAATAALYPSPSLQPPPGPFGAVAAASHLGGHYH
Procedure, shortened: as §1

ETV5 = ETV5 (Homo sapiens, UniProt P41161 1-510); conditions: protein: recombinant; tags: N-terminal GST; dsDNA, one strand shown
ETV5, sequence (P41161 whole entry): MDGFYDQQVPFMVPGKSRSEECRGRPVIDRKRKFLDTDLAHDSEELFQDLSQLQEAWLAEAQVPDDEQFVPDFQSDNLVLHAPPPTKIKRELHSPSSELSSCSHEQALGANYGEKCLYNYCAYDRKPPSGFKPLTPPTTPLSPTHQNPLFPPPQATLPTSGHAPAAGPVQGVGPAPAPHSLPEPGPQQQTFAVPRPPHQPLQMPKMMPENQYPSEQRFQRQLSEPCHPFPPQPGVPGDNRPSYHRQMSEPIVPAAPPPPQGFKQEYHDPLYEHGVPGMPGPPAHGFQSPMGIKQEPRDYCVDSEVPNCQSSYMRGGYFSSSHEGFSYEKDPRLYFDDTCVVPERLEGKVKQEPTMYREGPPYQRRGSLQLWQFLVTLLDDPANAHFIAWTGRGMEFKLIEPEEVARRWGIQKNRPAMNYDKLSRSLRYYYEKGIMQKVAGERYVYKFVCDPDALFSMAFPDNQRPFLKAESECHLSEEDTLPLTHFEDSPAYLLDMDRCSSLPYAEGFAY
Procedure, shortened: as §1

HSF1 = HSF1 (Homo sapiens, UniProt Q00613 1-529); conditions: protein: recombinant; tags: N-terminal GST; chain copies: 3; dsDNA, one strand shown
HSF1, sequence (Q00613 whole entry): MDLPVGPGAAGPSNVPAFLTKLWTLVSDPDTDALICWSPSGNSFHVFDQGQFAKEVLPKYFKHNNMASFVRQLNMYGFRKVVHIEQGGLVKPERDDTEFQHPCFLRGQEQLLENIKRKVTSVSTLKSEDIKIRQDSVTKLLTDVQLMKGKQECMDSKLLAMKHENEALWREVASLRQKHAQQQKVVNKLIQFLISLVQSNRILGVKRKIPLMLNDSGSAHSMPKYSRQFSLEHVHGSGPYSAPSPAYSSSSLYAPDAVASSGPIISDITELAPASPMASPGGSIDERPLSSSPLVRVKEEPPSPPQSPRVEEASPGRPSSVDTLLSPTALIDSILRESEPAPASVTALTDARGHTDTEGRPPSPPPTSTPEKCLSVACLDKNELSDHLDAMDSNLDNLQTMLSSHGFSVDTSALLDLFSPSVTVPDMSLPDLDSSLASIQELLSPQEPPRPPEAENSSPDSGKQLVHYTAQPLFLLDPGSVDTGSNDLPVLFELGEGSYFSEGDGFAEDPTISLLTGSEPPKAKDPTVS
Procedure, shortened: as §1

SPIC = target: T8, SPIC (Homo sapiens, UniProt Q8N5J4 1-248); conditions: protein: recombinant; tags: N-terminal GST; dsDNA, one strand shown
T8 sequence: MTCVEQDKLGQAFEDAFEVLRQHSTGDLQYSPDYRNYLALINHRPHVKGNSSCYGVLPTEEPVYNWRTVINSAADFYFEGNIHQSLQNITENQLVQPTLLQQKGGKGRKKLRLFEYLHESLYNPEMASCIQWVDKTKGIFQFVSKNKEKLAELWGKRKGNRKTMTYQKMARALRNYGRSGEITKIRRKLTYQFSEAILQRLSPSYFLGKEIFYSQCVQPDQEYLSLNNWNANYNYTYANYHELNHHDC
Procedure, shortened: as §1

ELF4 = ELF4 (Homo sapiens, UniProt Q99607 1-663); conditions: protein: recombinant; tags: N-terminal GST; dsDNA, one strand shown
ELF4, sequence (Q99607 whole entry): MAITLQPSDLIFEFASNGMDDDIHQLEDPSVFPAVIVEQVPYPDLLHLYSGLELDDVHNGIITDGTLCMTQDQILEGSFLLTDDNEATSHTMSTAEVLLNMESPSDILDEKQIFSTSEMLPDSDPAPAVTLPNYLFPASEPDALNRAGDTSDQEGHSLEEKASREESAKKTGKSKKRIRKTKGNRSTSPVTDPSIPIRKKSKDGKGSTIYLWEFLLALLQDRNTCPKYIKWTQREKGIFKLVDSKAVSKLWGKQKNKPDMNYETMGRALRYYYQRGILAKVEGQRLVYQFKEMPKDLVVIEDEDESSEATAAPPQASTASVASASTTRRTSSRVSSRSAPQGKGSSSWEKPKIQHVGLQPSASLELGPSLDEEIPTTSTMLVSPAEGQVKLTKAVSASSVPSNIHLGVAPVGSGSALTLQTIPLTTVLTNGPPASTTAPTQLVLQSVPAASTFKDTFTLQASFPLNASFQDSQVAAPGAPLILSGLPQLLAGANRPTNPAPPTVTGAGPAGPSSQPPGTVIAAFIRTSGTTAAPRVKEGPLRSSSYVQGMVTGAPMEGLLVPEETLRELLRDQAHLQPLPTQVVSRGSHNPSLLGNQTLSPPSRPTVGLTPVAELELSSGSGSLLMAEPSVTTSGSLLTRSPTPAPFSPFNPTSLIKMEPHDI
Procedure, shortened: as §1

ELK4 = target: T9, ELK4 (Homo sapiens, UniProt P28324-2 1-405); conditions: protein: recombinant; tags: N-terminal GST; dsDNA, one strand shown
T9 sequence: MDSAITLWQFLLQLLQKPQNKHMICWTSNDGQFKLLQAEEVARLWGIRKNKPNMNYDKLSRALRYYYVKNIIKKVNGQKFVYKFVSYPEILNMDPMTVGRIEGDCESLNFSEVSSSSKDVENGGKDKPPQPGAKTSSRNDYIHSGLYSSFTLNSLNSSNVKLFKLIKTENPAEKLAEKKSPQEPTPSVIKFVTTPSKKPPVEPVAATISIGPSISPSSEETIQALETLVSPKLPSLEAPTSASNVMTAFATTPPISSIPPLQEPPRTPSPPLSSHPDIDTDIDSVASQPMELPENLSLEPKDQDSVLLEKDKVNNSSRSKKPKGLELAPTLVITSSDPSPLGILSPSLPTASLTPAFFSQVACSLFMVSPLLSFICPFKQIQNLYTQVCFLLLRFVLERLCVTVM
Procedure, shortened: as §1

ETV2 = target: T10, ETV2 (Homo sapiens, UniProt O00321 1-342); conditions: protein: recombinant; tags: N-terminal GST; dsDNA, one strand shown
T10 sequence: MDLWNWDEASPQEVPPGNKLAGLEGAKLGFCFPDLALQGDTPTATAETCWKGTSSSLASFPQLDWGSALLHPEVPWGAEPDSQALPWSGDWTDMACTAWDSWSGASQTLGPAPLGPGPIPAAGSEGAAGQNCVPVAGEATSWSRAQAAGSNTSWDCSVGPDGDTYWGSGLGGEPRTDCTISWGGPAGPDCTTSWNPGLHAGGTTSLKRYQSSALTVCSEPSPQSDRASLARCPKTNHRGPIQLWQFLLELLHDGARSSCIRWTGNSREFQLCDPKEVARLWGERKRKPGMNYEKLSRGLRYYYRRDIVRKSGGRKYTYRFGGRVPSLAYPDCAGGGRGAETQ
Procedure, shortened: as §1

ELF3 = target: T11, ELF3 (Homo sapiens, UniProt P78545 1-371); conditions: protein: recombinant; tags: N-terminal GST; dsDNA, one strand shown
T11 sequence: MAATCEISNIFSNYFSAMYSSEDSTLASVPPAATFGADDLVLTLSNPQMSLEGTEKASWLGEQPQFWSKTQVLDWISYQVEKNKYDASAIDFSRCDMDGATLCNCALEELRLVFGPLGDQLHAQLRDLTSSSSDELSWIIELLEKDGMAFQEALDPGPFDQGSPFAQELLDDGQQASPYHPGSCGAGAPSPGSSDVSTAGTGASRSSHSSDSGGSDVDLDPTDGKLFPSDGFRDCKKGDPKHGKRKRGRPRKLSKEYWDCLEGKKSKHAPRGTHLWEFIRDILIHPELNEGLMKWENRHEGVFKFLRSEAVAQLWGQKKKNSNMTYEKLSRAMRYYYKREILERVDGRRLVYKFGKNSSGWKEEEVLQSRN
Procedure, shortened: as §1

CRX = CRX (Homo sapiens, UniProt O43186 1-299); conditions: protein: recombinant; tags: N-terminal GST; dsDNA, one strand shown
CRX, sequence (O43186 whole entry): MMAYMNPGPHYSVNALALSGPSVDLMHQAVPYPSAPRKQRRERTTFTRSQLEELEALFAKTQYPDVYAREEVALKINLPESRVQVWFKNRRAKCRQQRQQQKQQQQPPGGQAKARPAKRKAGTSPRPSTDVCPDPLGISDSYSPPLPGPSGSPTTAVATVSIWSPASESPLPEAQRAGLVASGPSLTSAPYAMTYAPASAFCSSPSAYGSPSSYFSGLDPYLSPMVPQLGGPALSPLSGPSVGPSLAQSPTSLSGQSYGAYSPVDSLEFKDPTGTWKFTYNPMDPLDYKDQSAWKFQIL
Procedure, shortened: as §1

ETV1 = ETV1 (Homo sapiens, UniProt P50549 1-477); conditions: protein: recombinant; tags: N-terminal GST; dsDNA, one strand shown
ETV1, sequence (P50549 whole entry): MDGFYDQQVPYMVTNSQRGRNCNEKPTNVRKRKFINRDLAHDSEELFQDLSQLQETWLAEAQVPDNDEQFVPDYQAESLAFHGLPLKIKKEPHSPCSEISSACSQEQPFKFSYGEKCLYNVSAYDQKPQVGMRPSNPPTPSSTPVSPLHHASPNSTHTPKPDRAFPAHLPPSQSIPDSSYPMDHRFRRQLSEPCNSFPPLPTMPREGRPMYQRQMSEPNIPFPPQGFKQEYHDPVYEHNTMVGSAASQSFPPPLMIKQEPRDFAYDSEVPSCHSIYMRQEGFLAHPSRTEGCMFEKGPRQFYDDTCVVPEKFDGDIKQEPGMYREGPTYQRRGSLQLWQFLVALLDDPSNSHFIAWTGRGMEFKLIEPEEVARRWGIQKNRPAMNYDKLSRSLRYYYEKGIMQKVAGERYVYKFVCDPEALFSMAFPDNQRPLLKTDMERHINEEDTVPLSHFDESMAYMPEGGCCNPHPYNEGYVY
Procedure, shortened: as §1

TCCGGA
binding signal (FLI1): 2.58 fold enrichment (6-mer frequency, TF over GST control)
binding signal (ELK1): 2.53 fold enrichment (6-mer frequency, TF over GST control)
binding signal (GABPA): 2.37 fold enrichment (6-mer frequency, TF over GST control)
binding signal (ERG): 3.19 fold enrichment (6-mer frequency, TF over GST control)
binding signal (ELF1): 2.3 fold enrichment (6-mer frequency, TF over GST control)
binding signal (EHF): 2.86 fold enrichment (6-mer frequency, TF over GST control)
binding signal (SPI1): 2.39 fold enrichment (6-mer frequency, TF over GST control)
binding signal (SPIB): 2.69 fold enrichment (6-mer frequency, TF over GST control)
binding signal (ELK3): 2.67 fold enrichment (6-mer frequency, TF over GST control)
binding signal (FEV): 3.95 fold enrichment (6-mer frequency, TF over GST control)
binding signal (ETV5): 2.83 fold enrichment (6-mer frequency, TF over GST control)
binding signal (HSF1): 1.58 fold enrichment (6-mer frequency, TF over GST control)
binding signal (SPIC): 2.3 fold enrichment (6-mer frequency, TF over GST control)
binding signal (ELF4): 2.27 fold enrichment (6-mer frequency, TF over GST control)
binding signal (ELK4): 1.94 fold enrichment (6-mer frequency, TF over GST control)
binding signal (ETV2): 2.27 fold enrichment (6-mer frequency, TF over GST control)
binding signal (ELF3): 2.23 fold enrichment (6-mer frequency, TF over GST control)
binding signal (CRX): 1.14 fold enrichment (6-mer frequency, TF over GST control)
binding signal (ETV1): 2.75 fold enrichment (6-mer frequency, TF over GST control)
